# Screens (PubChem)
# Compounds with a hit are over-represented: about 2.3% of the library has one in this group of screens.
# Tau ThT inhib = inhibitors of human tau fibril formation, thioflavin T binding; Potency, µM (top dose mostly 57.4 µM), for inactives: at the highest dose activity, negative = inhibition, hits mostly inhibitors; hit rate 2.1% among 270,000; P10636; recombinant tau K18 P301L, heparin-induced fibrillization, ThT fluorescence; note: potency is the fitted concentration of half-maximal effect; nearly all actives have a fitted effect of over 55% in size
# Target sequence (P10636 561-689 P618L limits assumed): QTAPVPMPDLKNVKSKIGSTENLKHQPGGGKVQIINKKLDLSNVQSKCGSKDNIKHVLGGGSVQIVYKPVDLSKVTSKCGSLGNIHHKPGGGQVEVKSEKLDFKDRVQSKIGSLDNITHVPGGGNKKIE
#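 Heparin-induced fibrillization of the P301L-mutant K18 repeat-domain fragment of human tau was followed by ThT binding in quantitative high-throughput format.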
# USP1 inh = inhibitors of human USP1/UAF1 deubiquitinase. recombinant USP1/UAF1, Ub-Rhodamine cleavage fluorescence. Potency, µM (highest dose often 57.1 µM), for inactives: at the highest dose activity change, negative = inhibition, hits mostly inhibitors. hit rate 0.23% among 390,000. AID 743255; note: potency is the fitted concentration of half-maximal effect; nearly all actives have a fitted effect of over 60% in size
#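 USP1/UAF1 complex (1 nM) preincubated 15 min at room temperature with compound, then Ub-Rho substrate (150 nM final) added. Kinetic fluorescence at 480/540 nm over 6 reads at 60 s intervals; 50 mM HEPES pH 7.8, 0.5 mM EDTA, 0.1 mg/ml BSA, 1 mM TCEP, 0.01% Tween-20.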
# Tau fluor cs = counter-screen for tau fibril formation inhibitors | hit rate 0.93% among 280,000 | tau K18 P301L (four-repeat tau fragment) Alexa594 fluorescence, heparin fibrillization | Potency, µM (top dose mostly 57.7 µM), for inactives: at the highest dose activity change, negative = decrease; note: potency is the fitted concentration of half-maximal effect; nearly all actives have a fitted effect of over 55% in size
#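 Human K18 P301L tau (15 uM unlabeled plus 0.24 uM Alexa 594-labeled, final) in 100 mM sodium acetate pH 7 was mixed with compound and 20 uM heparin and incubated 6 hr at 37 C.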
# Coupling enz = coupling enzyme interference in Giardia aldolase counter-screen; coupling enzyme system counterscreen, AmpLite Red fluorescence; activity change, negative = inhibition, % at 58.2 µM, hits read low; hit rate 0.67% among 290,000; in the data active = activity change below about -30%
#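 Counterscreen lacking aldolase: glyceraldehyde-3-phosphate coupling-enzyme reagent preincubated 10 min at RT with compound (at 57.5 uM final), then substrate/coupling system with AmpLite Red added; fluorescence read at 525/598 nm after 20 min RT.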
# Tau FP inhib = tau fibrillization inhibition (FP) | P10636 | K18 P301L tau heparin fibrillization, Alexa594 FP, 6 h | Potency, µM (doses to about 57.7 µM), for the others: at the highest dose activity, negative = inhibition, actives largely listed as inhibitors | hit rate 0.39% among 280,000 | AID 1468; note: potency is the fitted concentration of half-maximal effect; nearly all actives have a fitted effect of over 55% in size
#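 Human K18 P301L fragment (15 uM unlabeled plus 0.24 uM Alexa 594-labeled) in 100 mM sodium acetate pH 7 with compound, aggregation induced by 20 uM heparin for 6 hr at 37 C. ThT (30 uM) added for 1 hr, then Alexa 594 FP read.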
# Active calls of the source: *; ? = inconclusive; nt = no result given; [ ] = dose if it differs, or a comment. Unless noted, calls come from the whole dose curve; as a rule, active = well fitted curve in the direction sought with a large enough effect; inconclusive = small, poorly fitted or top-dose-only effect, or another doubt; inactive = no such curve, though single readings can be large; an effect the other way counts as inactive or inconclusive. % is set by controls: 0 for no effect and ±100 for the full control effect.
SMILES,Tau ThT inhib,USP1 inh,Tau fluor cs,Coupling enz,Tau FP inhib
O=S(=O)(/C(=C/c1ccc(C(F)(F)F)cc1)c1nc2ccccc2[nH]1)c1ccccc1,28µM*,-22%,-12%,1,?
COc1cccc(CN2c3ccccc3-c3nc(SCC(=O)Nc4ccccc4Cl)ncc3S2(=O)=O)c1,-14%,-11%,?,nt,?
CCn1c(C)c(C(C)=O)c(N2CCN(c3ccccc3)CC2)nc1=S,22µM*,-22%,-19%,-16,?
COCC(=O)N1CCC2(CC1)CCN(c1ccncc1)CC2,nt,nt,nt,4,nt
N#Cc1cc2c(nc1SCc1nc3ccccc3[nH]1)CCC2,6.3µM*,nt,?,-3,12%
Cn1nc([N+](=O)[O-])c(C(C#N)c2ccccn2)c(Cl)c1=O (configuration not stated),8.9µM*,-14%,13µM*[quencher],-15,?
C=CCSc1nc2ccccc2n1C(=O)/C=C/c1cc(OC)c(OC)c(OC)c1,25µM*,2%,-17%,7,22µM*
O=C(NN(c1ccccc1)c1ccccc1)c1ccccc1F,nt,1%,nt,0,nt
Oc1ccccc1-c1nc(-c2cccs2)c(-c2cccs2)[nH]1,14µM*,-18%,4.5µM*[quencher],nt,?
CC(C(=O)Nc1ccccc1C(F)(F)F)n1nc(-c2ccccc2)c2c(c1=O)CCCC2 (configuration not stated),-9%,-14%,-7%,nt,5%
Cc1cccc(Nc2nc(-c3ccc4c(c3)OCCO4)cs2)c1,7.1µM*,7%,13µM*[quencher],-4,4%
Oc1sc(C=Nc2ccc(F)cc2)c2ccccc12,-10%,32µM*,-30%,5,-5%
S=C(NCCC(c1ccccc1)c1ccccc1)Nc1cccc(Cl)c1,18%,-8%,7.1µM*[quencher],-1,14µM*
CCN(CC)S(=O)(=O)c1ccc2c(c1)nc(CN(C)C(=O)Nc1ccc(F)cc1)n2C,3%,-21%,-7%,nt,-3%
CC(=O)Nc1ccc(S(=O)(=O)NCCc2ccc3c(c2)OCCO3)cc1,nt,-18%,nt,nt,nt
CC(=O)N1CCC2(CCCN(c3ccncc3)C2)CC1,nt,nt,nt,1,nt
O=c1[nH]c(Nc2ccccc2)cc2cc(Br)ccc12,nt,1.1µM*,nt,nt,nt
COc1ccc2[nH]c(=O)c(CNc3ccccc3C)cc2c1,?,-26%,-18%,-27,-13%
O=C(/C=C/NNC(=O)c1ccc(Br)cc1)c1ccccc1,25µM*,-8%,?,2,-3%
Cc1cc2ccccn2c1C(=O)c1cc([N+](=O)[O-])cc([N+](=O)[O-])c1,-11%,-25%,-19%,-4,10%
CC(C)c1ccc(Nc2c(-c3ccsc3)nc3ccc(Cl)cn23)cc1,-1%,3%,-7%,nt,4%
CCN(CC(=O)Nc1c(C(=O)OC)[nH]c2ccc(C)cc12)c1ccc2c(c1)OCO2,?,-22%,?,-38*,-2%
COC1(OC)N=C(NC(=O)Nc2ccccc2)C2(C#N)C(c3ccccc3)C12C#N (configuration not stated),20µM*,-8%,-25%,-1,?
CN(C)CCCNC(=O)C(=O)NCC1OCCN1S(=O)(=O)c1cc(F)ccc1F (configuration not stated),nt,-2%,nt,nt,nt
Cc1sc2c3ccsc3ccc2[n+]1C,25µM*,-21%,-22%,-2,20µM*
SMILES,Tau ThT inhib,USP1 inh,Tau fluor cs,Coupling enz,Tau FP inhib
Oc1c(C(c2cccc(Cl)c2)N2CCOCC2)sc2nc(-c3ccco3)nn12 (configuration not stated),?,-16%,-14%,nt,-8%
Cc1cccc(CCNC(=O)c2c[nH]c3ccc(S(=O)(=O)Nc4ccccc4F)cc3c2=O)c1,14%,-18%,?,nt,7.1µM*
CCN1/C(=C/c2cc[n+](C)cc2)C=Cc2cc(C)ccc21,8.9µM*,?,11%,-50*,-5%
O=C(c1ccc(-c2ccccc2)cc1)N1CCN(c2ncccn2)CC1,-17%,0%,-6%,-75*,-1%
COC(=O)CSC1=NS(=O)(=O)c2ccccc21,-15%,-4%,-8%,1,-9%
CN(C)S(=O)(=O)c1cc(NC(=O)CSc2ncc(C(F)(F)F)cc2Cl)ccc1Cl,1%,-13%,?,-4,28µM*
NN/C(=C\[N+](=O)[O-])Nc1ccc(Cl)cc1,16µM*,-4%,?,-1,-2%
COc1ccc(/C=C(\C#N)c2nc3ccccc3n2C)c(OC)c1,14µM*,0%,?,nt,7%
CCN1CCN(c2csc3ccc(F)cc3c2=O)CC1,?,-15%,-5%,nt,4%
CCOc1ccc(CCNC(=O)C2Cc3ccccc3N2C(=O)CC)cc1OCC (configuration not stated),12%,-17%,0%,nt,-16%
CN(C)S(=O)(=O)c1ccc(C(=O)Nc2c(C(=O)Nc3ccc(F)cc3)oc3ccccc23)cc1,-4%,-13%,?,nt,?
CC12CCC3c4ccccc4CCC3(CO1)C2 (configuration not stated),nt,-21%,nt,nt,nt
Cc1cc(O)c2c(c1)C(=O)c1cccc(O)c1C2=O,?,nt,-10%,1,-1%
COc1ccc(N2CSC3=C(C#N)C(c4cc(OC)c(OC)cc4OC)CC(=O)N3C2)c(OC)c1 (configuration not stated),8.9µM*,?,?,-48*,13µM*
O=C(N/N=C/c1ccncc1)C1CC1(c1ccccc1)c1ccccc1 (configuration not stated),?,-9%,?,-2,-7%
O=C(NCc1cccc(F)c1)c1ccc(CS(=O)c2ccccc2Cl)o1 (configuration not stated),2%,1%,-9%,nt,1%
C/C(CCc1ccco1)=N\NC(=O)CNc1cccc2ccccc12,?,-15%,-26%,-55*,3%
CCOC(=O)c1ccc(NCn2c(=O)oc3ccccc32)cc1,-24%,25µM*,-18%,0,-4%
CCc1sc(Nc2cccc(C)c2)nc1-c1cc2cccc(OC)c2oc1=O,?,-18%,?,nt,14%
